RecA intein inh: blocks M. tuberculosis RecA intein splicing | inhibition, % (concentration not given with the values) | cell-free RecA intein splicing, fluorescence | actives 0.75% (n = 290,000); in the data active = inhibition above about 30%; inconclusive = no clear call, values can overlap the other calls
Target sequence (P9WHJ3 whole entry, looked up): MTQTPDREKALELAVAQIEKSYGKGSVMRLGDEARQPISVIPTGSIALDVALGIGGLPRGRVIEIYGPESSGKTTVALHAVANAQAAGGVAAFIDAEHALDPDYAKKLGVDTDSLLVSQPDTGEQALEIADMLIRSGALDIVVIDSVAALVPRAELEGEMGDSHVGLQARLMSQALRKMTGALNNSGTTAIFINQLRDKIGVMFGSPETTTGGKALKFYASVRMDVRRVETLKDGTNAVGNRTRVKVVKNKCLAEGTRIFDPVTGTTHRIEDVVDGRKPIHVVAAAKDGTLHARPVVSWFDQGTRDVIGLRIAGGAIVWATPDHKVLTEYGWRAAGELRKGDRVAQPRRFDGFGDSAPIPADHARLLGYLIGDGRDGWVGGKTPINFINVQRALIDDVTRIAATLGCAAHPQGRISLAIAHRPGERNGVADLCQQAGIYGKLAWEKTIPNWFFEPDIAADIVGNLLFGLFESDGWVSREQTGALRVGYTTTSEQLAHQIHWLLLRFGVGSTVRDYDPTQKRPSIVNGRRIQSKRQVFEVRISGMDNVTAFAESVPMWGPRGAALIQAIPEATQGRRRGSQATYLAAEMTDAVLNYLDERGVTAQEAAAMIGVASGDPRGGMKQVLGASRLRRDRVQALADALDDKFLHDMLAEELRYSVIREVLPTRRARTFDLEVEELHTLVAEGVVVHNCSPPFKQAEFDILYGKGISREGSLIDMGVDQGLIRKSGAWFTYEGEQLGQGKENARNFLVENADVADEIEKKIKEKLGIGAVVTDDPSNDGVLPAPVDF
RmlCD inh 1536: inhibitors of Mycobacterium tuberculosis RmlC and RmlD coupled enzymes; RmlC+RmlD coupled enzyme assay, percent inhibition; primary screen in compound mixtures; actives 0.03% (n = 160,000); inhibition, % at 3.6 µM; P9WH09+P9WH11; in the data active = inhibition mostly above about 34%, no sharp cut-off; inconclusive = no clear call, values can overlap the other calls; inactive = mostly below about 22%
Each line names hits and unclear results; the compound was inactive in the other large screens. Compounds with a hit are over-represented: about 0.77% of the library has one in this group of screens.

CCCCCc1cc(=O)oc2c(C(CCN3CCCC(C)C3)c3ccc(N(C)C)cc3)c(OC)cc(OC)c12 (stereo not given)	RecA intein inh 30.9 (no result: RmlCD inh 1536)
Cc1nn(-c2ccccc2)c(Cl)c1C(=O)NCC(=O)O	none (no result: RmlCD inh 1536)
Cc1cc2nc3ccc(=[N+](C)C)cc-3sc2cc1N	RecA intein inh 31.3
C=C(C)C(=O)NC1=NN(c2ccccc2)C(=O)C1	RecA intein inh 72.6
N#C/C(=C\c1ccncc1)c1nc2ccccc2[nH]1	RmlCD inh 1536 34.5
O=C(c1nnsc1S(=O)(=O)c1ccc(Cl)cc1)N1CCOCC1	none
Cc1[nH][nH]c(=O)c1C(c1ccc(-c2ccc(Cl)c(C(=O)O)c2)o1)c1c(C)[nH][nH]c1=O	none (no result: RecA intein inh)
N#C/C(=C\c1cccnc1)c1nc2ccccc2[nH]1	none
c1ccc2[nH]c(CN3CCOCC3)nc2c1	none
CC(C)C[C@H](N)c1nnc(S(=O)(=O)Cc2ccc(F)cc2)o1	RecA intein inh 33.6, RmlCD inh 1536 inconclusive
Cc1ccc(S(=O)(=O)NCC2CCC(C(=O)NCc3ccccn3)CC2)cc1 (stereo not given)	none
CC(=O)c1cc(-c2ccc(F)cc2)n(CC(=O)NCc2cccs2)c1C	none (no result: RmlCD inh 1536)
N#Cc1cc([N+](=O)[O-])ccc1NC(=O)COC(=O)CCC1CCCCC1	RecA intein inh 59.9 (no result: RmlCD inh 1536)
CCOC(=O)c1nn(-c2ccc(C)cc2)c(=O)c2c(N)scc12	RecA intein inh 34.8 (no result: RmlCD inh 1536)
COc1ccc(-c2cc(C(F)(F)F)n3nc(C(=O)N(C)Cc4ccccc4)cc3n2)cc1OC	RmlCD inh 1536 40.3
CC(C)(Oc1ccc(Cl)cc1)C(=O)NC1=NN(c2ccccc2)C(=O)C1	none
COc1ccc(CN(C(=O)CSc2nnc(-c3ccccc3C)o2)c2ccc(F)cc2)cc1	RecA intein inh 40.1
CN1CCN(S(=O)(=O)c2ccc(NC(=S)NC(=O)c3ccc(Cl)cc3)cc2)CC1	none (no result: RecA intein inh)
CC1Nc2ncnc(N3CCc4ccccc4C3)c2N(Cc2ccc(Br)cc2)C1=O (stereo not given)	RecA intein inh 35.0 (no result: RmlCD inh 1536)
CC1Nc2ncnc(N3CCc4ccccc4C3)c2N(Cc2ccc(Cl)cc2)C1=O (stereo not given)	RecA intein inh 31.6 (no result: RmlCD inh 1536)
Cc1ccc(CNC(=O)CCS(=O)(=O)c2ccc3c(c2)NC(=O)C(C)S3)cc1 (stereo not given)	none (no result: RmlCD inh 1536)
O=c1c(Cl)c(NCCCO)cnn1-c1nc2ccccc2[nH]1	RecA intein inh 43.9
O=C(CNC(=O)C12CC3CC(CC(C3)C1)C2)N/N=C\c1ccco1	none (no result: RmlCD inh 1536)
CCCCOCCCn1c(-c2ccco2)nc2nc3ccccc3nc21	RmlCD inh 1536 56.6
Cc1[nH]nc2c1C1(CCOC1C)C(C#N)=C(N)O2 (stereo not given)	none
C/C(=C\c1ccco1)C1C(C#N)=C(N)Oc2n[nH]c(-c3ccc(C)cc3)c21 (stereo not given)	none (no result: RmlCD inh 1536)
FC(F)(F)c1ccc(C2[C@H]3CN(Cc4cccnc4)[C@H](c4ccccc4)C34CC2(c2cccnc2)C4)cc1 (stereo not given in full)	RecA intein inh 40.2 (no result: RmlCD inh 1536)
O=C(NC(=S)NNC(=O)c1cc2ccccc2cc1O)c1ccco1	none (no result: RmlCD inh 1536)
O=c1[nH][nH]c2c(N=Cc3ccccc3O)ccc(F)c12	none (no result: RecA intein inh)
CC(C)(C)c1cc(C(=O)CCN2CCOCC2)cc(C(C)(C)C)c1O	RecA intein inh 30.4 (no result: RmlCD inh 1536)
O=C(NCC1(c2ccccc2)CCCC1)C(=O)NCC1(c2ccccc2)CCCC1	none (no result: RmlCD inh 1536)
O=C(/C=C/c1ccco1)c1ccc(NC(=O)C23CC4CC(CC(C4)C2)C3)cc1	RecA intein inh 33.6
CCOC(=O)c1c(NC(=O)CCl)sc(CN(C)C)c1-c1ccccc1	RecA intein inh 50.0
CC(=O)N(/N=C1\Sc2ccccc2C1=O)c1cccc(C)c1	none
Cc1nn(C(=O)CNS(=O)(=O)c2ccccc2)c(C)c1Sc1ccc(Cl)cc1	RecA intein inh 32.0
Cc1[nH]nc2c1C(C(C)c1ccccc1)C(C#N)=C(N)O2 (stereo not given)	none
NC(=O)[C@H](Cc1cc2ccccc2s1)NC(=O)[C@@H]1CC2(CC(c3cccc(NC(=O)[C@@H]4CCC(=O)N4)c3)=NO2)CN1C(=O)/C=C/c1c(F)cccc1Cl (stereo not given in full)	RecA intein inh 32.7
Nc1cc(OCC(F)(F)F)cc([N+](=O)[O-])c1	none
COc1ccccc1Oc1cc(C#N)c(C#N)cc1-n1nnc2ccccc21	RecA intein inh 41.8
COc1ccc(CCNC(=O)C(=O)NCC2CCCO2)cc1OC (stereo not given)	none (no result: RmlCD inh 1536)
Cc1ccc(C(c2cc(Br)ccc2O)N2CCSCC2)cc1 (stereo not given)	none (no result: RmlCD inh 1536)
CC(C)Oc1ccc(C(=O)N2CCCc3ccccc32)cc1	none
CC1(C)OC(=O)C(=NNc2ccc(Cl)cc2)C(=O)O1	none (no result: RmlCD inh 1536)
Fc1ccc(-[n+]2nc(Nc3ccccc3)sc2-c2c(Cl)cccc2Cl)cc1	none (no result: RmlCD inh 1536)
CCOC(=O)N1CCN(C(=O)Cc2ccc(Cl)cc2)CC1	none
CCOC(=O)C1(CCOC)CCN(Cc2ccc3nonc3c2)CC1	none
Nc1nc(CCl)nc(Nc2ccc3ccccc3c2)n1	RecA intein inh 46.2 (no result: RmlCD inh 1536)
COc1ccc(C(NC(C)=O)c2nccc3cc(OC)c(OC)cc23)cc1OC (stereo not given)	none (no result: RmlCD inh 1536)
CCCCOc1ccc(N=Cc2cccs2)cc1	none
COc1cc(/C=N\NC(=O)c2ccc(Cl)cc2)ccc1Oc1ccc([N+](=O)[O-])cn1	none
COc1ccc(CCNC(=O)c2cc(=O)[nH]c3ccc(Br)cc23)cc1OC	none
Nc1ccc2nc(CN3CCOCC3)[nH]c2c1	RecA intein inh 41.9 (no result: RmlCD inh 1536)
CCCC(=O)OCC(=O)Nc1ccc([N+](=O)[O-])cc1C#N	none
CCC1CCCCN1C(=O)c1ccc(OC)c(OC2CCN(C(C)=O)CC2)c1 (stereo not given)	none (no result: RmlCD inh 1536)
CCNC(=O)C(=O)Nc1ccc(OC)c(Cl)c1	none
COc1ccccc1Oc1nc(C)c(C(C)=O)cc1C#N	none
c1ccc2c(c1)nc(Nc1ccc3c(c1)OCO3)c1nnnn12	none
CCc1nc(N2CCN(C(C)=O)CC2)c2c3c(sc2n1)CC(C(C)(C)C)CC3 (stereo not given)	none (no result: RmlCD inh 1536)
CNC(=O)c1nnsc1S(=O)(=O)c1ccc(Cl)cc1	RecA intein inh 39.8
Cn1c(SCc2ccc([N+](=O)[O-])cc2)nc2c(c1=O)SCC2	none
CCCCc1ccc(/C=C2\C(=O)c3ccccc3C(O)=C2C(=O)OCC)cc1	RecA intein inh 35.1
COc1ccc(Nc2nc(N)nc(CCl)n2)cc1	none
O=C(Nc1ccccc1)c1nnsc1S(=O)c1ccc(Cl)cc1 (stereo not given)	RecA intein inh 35.4
Cc1onc(-c2ccccc2)c1C(=O)Nc1ncc([N+](=O)[O-])s1	none (no result: RmlCD inh 1536)
CCCc1[nH]nc2c1C1(CCN(C(=O)OCc3ccccc3)CC1)C(C#N)=C(N)O2	none (no result: RmlCD inh 1536)
COc1ccc(C2C(C#N)=C(N)Oc3c2c(C)nn3-c2ccccc2)cc1Cn1nc(C)c([N+](=O)[O-])c1C (stereo not given)	RecA intein inh 53.6
Cc1cccc(OC(=O)c2cncc(Br)c2)c1	none (no result: RecA intein inh)
O=S(=O)(NCc1ccc2c(c1)OCO2)c1ccc(F)cc1	none (no result: RmlCD inh 1536)
Cc1ccc(C2=NNC(=O)C(c3ccc(Cl)cc3)C2)cc1 (stereo not given)	none
COc1ccc(C2NC(=O)NC(O)(C(F)(F)F)C2C(=O)c2ccc(F)cc2)cc1 (stereo not given)	none (no result: RmlCD inh 1536)
COc1ccc(-c2cc(C(F)(F)F)n3nc(C(=O)Nc4cc(C)on4)cc3n2)cc1OC	none

Source: PubChem BioAssay (several laboratories)
